The text below walks through data of PubChem BioAssay (Tox21).

Unmarked numbers belong to inactive results. Inconclusive results are not listed. Calls of active or inactive are those of the source. Unless noted, calls follow the shape of the dose curve; as a rule, active = well fitted curve in the direction sought with a large enough effect in the repeat runs; inconclusive = weak or mixed curves; inactive = no such curve, though single readings can be large; an effect the other way counts as inactive or inconclusive.

The nature of assay [1]: qHTS assay to identify small molecule agonists of the estrogen receptor alpha (ER-alpha) signaling pathway in the presence of an antagonist - cell viability counter screen (AID 1259386).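 Also: cells exposed to compounds for 22 h at 37 °C before the viability read; nearly all actives have a fitted effect of over 30% in size.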 Also: potency is read from the fitted curve at half-maximal effect. The procedure, abridged: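 In this counter screen, compound effects on VM7Luc4E2 viability were tested in the presence of the antagonist ICI-182,780 at 10.0nM final. Compounds were dosed at 15 concentrations, exposure lasted 22hr, and the CellTiter-Fluor signal was read.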

In assay [2] the target is Progesterone receptor (Homo sapiens) (UniProt P06401). Kind of assay: qHTS assay to identify small molecule agonists of the progesterone receptor (PR) signaling pathway (AID 1346784; calls by dose curve; also: nearly all actives have a fitted effect of over 30% in size). The essentials:
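Agonist qHTS: compounds pinned onto 3,000 PR-UAS-bla HEK 293T cells per well in charcoal-stripped serum medium, 16hr at 37C, then beta-lactamase activity measured by LiveBLAzer FRET fluorescence after 2 hours at room temperature.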

Assay [3] has the same target. Kind of assay: qHTS assay to identify small molecule antagonists of the progesterone receptor (PR) signaling pathway (AID 1346795; active = well fitted inhibition curve with a large enough effect in the signal ratio in the repeat runs, not every such curve was filed as active; the % refers to the signal ratio). The procedure, abridged: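 Antagonist mode with agonist R5020 at 1 nM final and 16 hr incubation at 37C. Reporter was beta-lactamase driven by UAS in HEK293T (PR-UAS-bla), 2% charcoal-stripped serum; signal from LiveBLAzer FRET substrate, 2 hr at room temperature.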
Background: Quantitative high-throughput screening tests each substance at several concentrations.

Assay [4] can be described thus: qHTS assay to identify small molecule antagonists of the progesterone receptor (PR) signaling pathway - cell viability counter screen (AID 1346798). Also: nearly all actives have a fitted effect of over 50% in size. Also: potency is read from the fitted curve at half-maximal effect. The procedure, abridged:
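Cytotoxicity read as CellTiter-Glo luminescence (30 min, room temperature) in the same wells as the beta-lactamase readout. HEK293T PR-UAS-bla cells in charcoal-stripped 2% FBS received compound and R5020, then 16 h at 37C, 5% CO2.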

Assay [5] in a line: qHTS assay to identify small molecule agonists of the progesterone receptor (PR) signaling pathway - cell viability counter screen (AID 1346799; calls by dose curve; also: nearly all actives have a fitted effect of over 45% in size). The procedure, abridged:
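Cytotoxicity measured by CellTiter-Glo luminescence (30 min, RT) in the same wells as the PR beta-lactamase agonist read. Those HEK293T cells had 16 h compound treatment at 37 C in 2% charcoal-stripped FBS medium.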

A short description of assay [6]: qHTS assay to identify small molecule antagonists of the TGF-beta/Smad signaling pathway - cell viability counter screen (AID 1346824). Also: nearly all actives have a fitted effect of over 50% in size. The essentials:
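SBE-bla HEK 293T cells were plated overnight at 37 C, then given compounds in DMSO plus TGF-beta1 (added as 0.25 ng/mL solution) for 5 hr. After the bla read, CellTiter-Glo was added to the same wells and luminescence read after 30 min at room temperature.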

Assay [7] is described as follows: qHTS assay to identify small molecule agonists of the TGF-beta/Smad signaling pathway - cell viability counter screen (AID 1346829). Also: top concentration of the series differs between compounds; nearly all actives have a fitted effect of over 45% in size. The procedure, abridged: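 Tox21 qHTS format: SBE-bla HEK 293T cells treated with DMSO-dissolved compounds for 5 hr; CellTiter-Glo luminescence after 30 min at room temperature.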
Assay [8] can be described thus: qHTS assay to identify small molecule agonists of the TGF-beta/Smad signaling pathway (AID 1346859; active = well fitted activation curve with a large enough effect in the signal ratio in the repeat runs, not every such curve was filed as active; the % refers to the signal ratio; also: series mostly up to about 77 µM). The procedure, abridged: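 Fluorescence (ex 405 nm; em 460 and 530 nm) was read 2 h after LiveBLAzer FRET substrate at RT. The preceding compound treatment of overnight-plated SBE-bla HEK293T cells lasted 5 h at 37 C.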
The target in assay [9] is Thyrotropin-releasing hormone receptor (Homo sapiens) (UniProt P34981). The experiment in a line: qHTS assay to identify small molecule antagonists of the thyrotropin-releasing hormone receptor (TRHR) signaling pathway (AID 1346877; active = well fitted inhibition curve with a large enough effect in the repeat runs, not every such curve was filed as active; also: series mostly up to about 51 µM). The essentials:
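Kinetic fluorescence (3 min, 1 s resolution) following stimulation with TRH at 1 nM final; HEK293 cells bearing human TRHR; 5 min compound preincubation at RT; concentration-response over 15 points, triplicates.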

For assay [10] the target is unchanged. The experiment in a line: qHTS assay to identify small molecule agonists of the thyrotropin-releasing hormone receptor (TRHR) signaling pathway (AID 1346891; calls by dose curve; also: series mostly up to about 58 µM). The essentials: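 Agonist-mode intracellular calcium readout: kinetic fluorescence over 3 min at 1 s intervals after compound addition to TRHR-HEK293 cells (18 h seeded, 2 h dye-loaded at 37 C). Fifteen concentrations, triplicates.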

A short description of assay [11]: Caspase-3/7 induction in HepG2 cells by small molecules, qHTS assay (AID 1346978). Also: nearly all actives have a fitted effect of over 15% in size. The essentials: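 Wild-type HepG2 cells (2,000/well) were settled 5 h at 37 C, 5% CO2, then exposed to compounds in DMSO for 17 h. Caspase-3/7 activity was read by luminescence 30 min after adding Caspase-Glo 3/7 reagent at room temperature.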
The nature of assay [12]: Caspase-3/7 induction in CHO-K1 cells by small molecules, qHTS assay (AID 1346980). Also: nearly all actives have a fitted effect of over 15% in size. The essentials: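 Wild-type cells were seeded at 1,500 per well and settled 5 hr at 37 C, 5% CO2, then exposed to DMSO-dissolved compounds for 17 hr. Caspase-Glo 3/7 reagent was added, and luminescence was read after 30min at room temperature.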
A short description of assay [13]: Caspase-3/7 induction in HepG2 cells by small molecules, qHTS cell viability counter screen (AID 1346981). Also: nearly all actives have a fitted effect of over 30% in size. Also: potency is read from the fitted curve at half-maximal effect. The procedure, abridged: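 In this quantitative HTS counter screen, compounds delivered in DMSO were left on unmodified HepG2 cells for 16 hr at 37 C. Viability was then determined fluorometrically with CellTiter-Fluor, in parallel with caspase-3/7 induction in the same wells.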

Assay [14] deals with Cytochrome P450 2D6 (Homo sapiens) (UniProt P10635). The experiment in a line: Cytochrome P450 Family 2 Subfamily D Member 6 (CYP2D6) small molecule antagonists: luciferase reporter qHTS assay (AID 1671196). Also: nearly all actives have a fitted effect of over 50% in size. Also: potency is read from the fitted curve at half-maximal effect. The procedure, abridged: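 Test chemicals meet CYP2D6 plus proluciferin substrate (10 min, RT); NADPH regenerating solution then drives turnover for 1 h. Detection reagent halts the reaction; luminescence measured after 20 min.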
Sequence of Cytochrome P450 2D6 (Homo sapiens) (P10635 whole entry, looked up): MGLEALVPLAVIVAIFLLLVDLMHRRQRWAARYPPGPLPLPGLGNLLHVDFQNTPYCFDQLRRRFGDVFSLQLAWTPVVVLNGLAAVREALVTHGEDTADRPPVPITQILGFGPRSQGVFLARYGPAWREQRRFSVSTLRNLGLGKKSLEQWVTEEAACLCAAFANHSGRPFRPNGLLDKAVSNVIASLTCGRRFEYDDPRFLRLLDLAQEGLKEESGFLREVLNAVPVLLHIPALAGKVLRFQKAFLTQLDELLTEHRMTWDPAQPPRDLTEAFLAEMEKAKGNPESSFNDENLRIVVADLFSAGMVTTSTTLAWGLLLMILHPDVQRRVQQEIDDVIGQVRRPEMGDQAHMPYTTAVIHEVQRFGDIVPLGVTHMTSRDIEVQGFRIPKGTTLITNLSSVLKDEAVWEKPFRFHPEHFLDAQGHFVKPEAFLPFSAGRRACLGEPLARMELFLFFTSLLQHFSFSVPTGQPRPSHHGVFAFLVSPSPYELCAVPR
(In general: In a reporter assay the amount or activity of a reporter protein is the signal.)

Assay [15] in a line: Caspase-3/7 induction in CHO-K1 cells by small molecules, qHTS cell viability counter screen (AID 1346979). Also: nearly all actives have a fitted effect of over 35% in size. The procedure, abridged:
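Cytotoxicity counter screen: CellTiter-Fluor added to compound-treated wild-type CHO-K1 cells at 16 h (37C, 5% CO2), fluorescence measured 1 h later; same wells as caspase-3/7 measurement.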

The target in assay [16] is Nuclear receptor subfamily 1 group I member 2 (Homo sapiens) (UniProt O75469). The experiment in a line: Human pregnane X receptor (PXR) small molecule agonists, qHTS assay (AID 1346982). Also: nearly all actives have a fitted effect of over 35% in size. The procedure, abridged:
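Reporter HepG2 cells expressing PXR-Luc are cultured in charcoal-stripped FBS (5%), treated with compounds for 24 hr at 37 C, and assayed by ONE-Glo luminescence after 30 min at room temperature.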

Assay [17] addresses Nuclear receptor subfamily 1 group I member 2 (Rattus norvegicus) (UniProt Q9R1A7). Kind of assay: Rat pregnane X receptor (rPXR) activation by small molecules, qHTS assay (AID 1346983). Also: nearly all actives have a fitted effect of over 20% in size. Conditions: rPXR luciferase reporter cells, One-Glo luminescence, 24 h; max activation: stronger effect = higher value. The procedure, abridged: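 Cell-based rPXR luciferase reporter assay, 2,000 cells per well, rested 5hr at 37 C before compound addition in DMSO, then 24 hr at 37 C. One-Glo reagent was added and luminescence read after 30 min at room temperature.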

The target of assay [18] is Nuclear receptor subfamily 1 group I member 2 (Homo sapiens) (UniProt O75469). The experiment in a line: CYP3A4 induction through human pregnane X receptor (PXR) by small molecules, qHTS assay (AID 1346984). Also: nearly all actives have a fitted effect of over 40% in size. The procedure, abridged: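 Induction measured in HepG2-based DPX-2 cells co-expressing human PXR and a CYP3A4 promoter-driven luciferase. After a 24-hour compound exposure, cells received CYP3A4 luciferin substrate at 3uM final for 3 hours, and light output was then recorded.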
Sequence of Nuclear receptor subfamily 1 group I member 2 (Homo sapiens) (O75469 whole entry, looked up): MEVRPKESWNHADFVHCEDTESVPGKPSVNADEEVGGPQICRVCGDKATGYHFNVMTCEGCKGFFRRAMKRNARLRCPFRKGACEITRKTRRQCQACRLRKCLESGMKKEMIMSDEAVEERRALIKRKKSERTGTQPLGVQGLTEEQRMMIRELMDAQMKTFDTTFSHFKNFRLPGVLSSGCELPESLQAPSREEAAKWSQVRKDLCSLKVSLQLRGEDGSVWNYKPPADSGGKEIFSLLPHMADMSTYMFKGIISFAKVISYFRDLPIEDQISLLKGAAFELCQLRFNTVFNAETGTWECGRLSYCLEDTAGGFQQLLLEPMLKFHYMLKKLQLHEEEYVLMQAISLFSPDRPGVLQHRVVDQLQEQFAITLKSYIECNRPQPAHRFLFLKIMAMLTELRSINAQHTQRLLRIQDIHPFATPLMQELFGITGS

Assay [19] shares this target. The experiment in a line: Human pregnane X receptor (PXR) activation by small molecules, qHTS assay (AID 1346985). Also: nearly all actives have a fitted effect of over 40% in size. The essentials:
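DPX-2 cells (HepG2 co-transfected with a PXR response element and a CYP3A4-promoter luciferase construct) were seeded at 2,000 per well, rested 5 hr at 37C, then exposed to DMSO-dissolved compounds for 24 hr. Activation was read as luciferase luminescence.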

Assay [20] can be described thus: Human pregnane X receptor (PXR) small molecule agonists, qHTS cell viability counter screen (AID 1346977). Also: nearly all actives have a fitted effect of over 50% in size. The procedure, abridged: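 Same-well viability read: CellTiter-Fluor added after 23 hr compound exposure, fluorescence measured 1 hr later. Cells were PXR-Luc HepG2 seeded at 2,000/well in 5% charcoal-stripped FBS medium, rested 5 hr before dosing at 37 C.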
% is scaled to controls: 0 for no effect and ±100 for the full control effect.

Sequence of Progesterone receptor (Homo sapiens) (P06401 whole entry, looked up): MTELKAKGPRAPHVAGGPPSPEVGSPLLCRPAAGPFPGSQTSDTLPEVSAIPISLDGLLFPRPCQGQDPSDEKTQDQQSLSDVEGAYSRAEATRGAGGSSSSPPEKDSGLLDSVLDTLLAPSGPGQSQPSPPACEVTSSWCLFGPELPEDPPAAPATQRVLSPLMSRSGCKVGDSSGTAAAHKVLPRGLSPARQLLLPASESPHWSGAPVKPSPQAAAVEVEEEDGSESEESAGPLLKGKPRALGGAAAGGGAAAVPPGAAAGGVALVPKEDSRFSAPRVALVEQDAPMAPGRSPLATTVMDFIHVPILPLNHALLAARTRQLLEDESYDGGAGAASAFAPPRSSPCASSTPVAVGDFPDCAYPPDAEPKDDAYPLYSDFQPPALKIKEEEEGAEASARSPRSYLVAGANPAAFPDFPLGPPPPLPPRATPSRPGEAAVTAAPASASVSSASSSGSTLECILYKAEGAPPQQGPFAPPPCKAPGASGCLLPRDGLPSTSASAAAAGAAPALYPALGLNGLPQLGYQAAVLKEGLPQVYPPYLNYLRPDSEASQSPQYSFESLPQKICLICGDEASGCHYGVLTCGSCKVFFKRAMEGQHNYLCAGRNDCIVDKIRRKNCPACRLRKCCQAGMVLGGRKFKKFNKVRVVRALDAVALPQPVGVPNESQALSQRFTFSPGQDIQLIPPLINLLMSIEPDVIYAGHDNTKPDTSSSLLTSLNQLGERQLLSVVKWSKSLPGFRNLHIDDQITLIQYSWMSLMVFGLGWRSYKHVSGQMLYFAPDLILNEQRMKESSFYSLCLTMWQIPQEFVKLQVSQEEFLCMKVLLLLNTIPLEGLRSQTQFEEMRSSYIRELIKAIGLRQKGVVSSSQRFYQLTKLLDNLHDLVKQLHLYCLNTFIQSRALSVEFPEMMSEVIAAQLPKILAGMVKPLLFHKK
Sequence of Thyrotropin-releasing hormone receptor (Homo sapiens) (P34981 whole entry, looked up): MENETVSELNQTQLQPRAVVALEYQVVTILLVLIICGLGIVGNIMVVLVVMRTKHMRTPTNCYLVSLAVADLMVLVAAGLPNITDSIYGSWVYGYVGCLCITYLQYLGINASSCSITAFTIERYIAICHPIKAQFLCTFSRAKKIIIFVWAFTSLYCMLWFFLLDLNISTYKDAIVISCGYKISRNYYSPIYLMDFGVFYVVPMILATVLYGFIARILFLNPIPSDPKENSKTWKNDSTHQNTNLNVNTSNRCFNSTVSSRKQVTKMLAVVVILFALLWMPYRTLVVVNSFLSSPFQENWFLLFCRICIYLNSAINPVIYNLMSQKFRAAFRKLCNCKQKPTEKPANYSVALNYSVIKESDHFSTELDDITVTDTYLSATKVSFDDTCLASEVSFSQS
Sequence of Nuclear receptor subfamily 1 group I member 2 (Rattus norvegicus) (Q9R1A7 whole entry, looked up): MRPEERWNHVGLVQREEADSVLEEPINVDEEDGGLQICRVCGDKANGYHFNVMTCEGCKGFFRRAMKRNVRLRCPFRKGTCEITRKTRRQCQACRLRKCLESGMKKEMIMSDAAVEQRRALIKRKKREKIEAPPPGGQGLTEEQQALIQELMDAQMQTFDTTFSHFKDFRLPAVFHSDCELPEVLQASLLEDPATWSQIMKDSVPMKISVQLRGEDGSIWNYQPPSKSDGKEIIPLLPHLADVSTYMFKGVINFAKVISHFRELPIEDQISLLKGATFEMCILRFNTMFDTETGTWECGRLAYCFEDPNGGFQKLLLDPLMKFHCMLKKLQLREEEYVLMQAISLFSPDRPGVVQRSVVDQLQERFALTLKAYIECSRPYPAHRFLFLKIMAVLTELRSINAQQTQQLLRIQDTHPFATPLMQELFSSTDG

As to `Cc1ccc(N=Nc2c(O)c(C(=O)O)cc3ccccc23)c(S(=O)(=O)O)c1`, the figures for the Potency in assay [1] and in assay [13] were 23.6 µM (active) and 29.7 µM (active), respectively. Further, the Potency entry in [2], in assay [3], in assay [4], in assay [5], in assay [6] and in [8] was “inactive” each time. The Potency result in assay [10], in assay [11], in assay [12] and in [14] was “inactive” in each case. Also, the compound was called inactive in assay [7] and in [9].

On to `CCn1cc(C(=O)O)c(=O)c2cnc(N3CCNCC3)nc21`, for which the Potency entry in assay [1], in assay [2], in [3], in [4], in assay [5] and in assay [6] was “inactive” in each case. Moreover, the Potency result in [8], in assay [10], in [11], in assay [15], in assay [13] and in [16] was “inactive” in each case. For the same compound, the Potency result in assay [18], in [19] and in assay [14] was “inactive” throughout. The compound was classed as inactive in [7] and in assay [9]. The max activation in assay [17] was -1.76%.

Consider `Nc1ccc(N)c2c1C(=O)c1ccccc1C2=O`, for which the Potency is 9.69 µM (active) in [1], 27.3 µM (active) in [4], 21.7 µM (active) in assay [13] and 35.6 µM (active) in assay [14]. Besides, the Potency result in assay [2], in assay [3], in assay [5], in [6], in assay [8] and in [10] was “inactive” each time. Further, the Potency entry in assay [11], in assay [12] and in assay [16] was “inactive” throughout. The outcome in [7] and in [9] was inactive.

Consider `C[Si](C)(CCCN)O[Si](C)(C)CCCN`, for which the Potency entry in [1], in assay [2], in [3], in [4], in [5] and in assay [6] was “inactive” each time. Moreover, the Potency result in assay [8], in assay [10], in assay [20], in [11], in assay [15] and in [12] was “inactive” each time. The Potency entry in [13] was “inactive”. In addition, the compound was classed as inactive in assay [7] and in assay [9]. In assay [14], the Potency was 22.4 µM (active).

On to `NCCCN1CCOCC1`, for which the Potency result in assay [1], in assay [2], in assay [3], in [4], in assay [5] and in assay [6] was “inactive” in each case. The Potency result in assay [8], in [10], in assay [15], in [12], in [13] and in [16] was “inactive” each time. For the same compound, the call in [7] and in [9] was inactive. In addition, in [14], the Potency is 35.5 µM (active).

For the compound `CCC(Cl)CCC(Cl)C(Cl)CC(Cl)C(Cl)C(Cl)CCl` (stereo not given), the Potency result in [1], in [2], in assay [3], in assay [4], in assay [5] and in [6] was “inactive” each time. For the same compound, the Potency result in assay [8], in assay [10], in [20], in [11], in assay [12] and in assay [13] was “inactive” throughout. The Potency result in assay [16] and in assay [14] was “inactive” throughout. Also, the result in [7] and in [9] was inactive.

Take `Nc1cccc(S(=O)(=O)c2cccc(N)c2)c1`: the Potency entry in assay [1], in [2], in assay [3], in assay [4], in [5] and in [6] was “inactive” in each case. In addition, the Potency result in assay [8], in [10], in assay [11], in [15], in [12] and in assay [13] was “inactive” throughout. Further, the Potency entry in assay [16] and in assay [14] was “inactive” throughout. Moreover, the compound was called inactive in assay [7] and in assay [9].
